Results published in ChEMBL document CHEMBL3433997, “St. Jude Leishmania screening dataset” (2016).

Legend:
Assay type in all cases: functional
[1] = molecular target: Solute carrier family 2, facilitated glucose transporter member 1 (Homo sapiens) (UniProt P11166); experiment: ST_JUDE_LEISH: Cytotoxicity at 2uM final concentration against transgenic Leishmania Mexicana promastigotes LmGLUT1 that are glucose transport deficient and complemented with the human glucose transporter GLUT1. Activity is measured by DNA content using SYBR green in vitro
[2] = molecular target: Hexose transporter 1 (Plasmodium falciparum) (UniProt O97467); experiment: ST_JUDE_LEISH: Cytotoxicity at 2uM final concentration against transgenic Leishmania Mexicana promastigotes LmPfHT that are glucose transport deficient and complemented with the Plasmodium falciparum hexose transporter. Activity is measured by DNA content using SYBR green in vitro
[3] = molecular target: Glucose transporter (Leishmania mexicana) (UniProt O61059); experiment: ST_JUDE_LEISH: Cytotoxicity at 2uM final concentration against transgenic Leishmania Mexicana promastigotes LmGT2 that are glucose transport deficient and complemented with the L. Mexicana glucose transporter 2. Activity is measured by DNA content using SYBR green in vitro

Solute carrier family 2, facilitated glucose transporter member 1 (Homo sapiens), sequence (P11166 whole entry): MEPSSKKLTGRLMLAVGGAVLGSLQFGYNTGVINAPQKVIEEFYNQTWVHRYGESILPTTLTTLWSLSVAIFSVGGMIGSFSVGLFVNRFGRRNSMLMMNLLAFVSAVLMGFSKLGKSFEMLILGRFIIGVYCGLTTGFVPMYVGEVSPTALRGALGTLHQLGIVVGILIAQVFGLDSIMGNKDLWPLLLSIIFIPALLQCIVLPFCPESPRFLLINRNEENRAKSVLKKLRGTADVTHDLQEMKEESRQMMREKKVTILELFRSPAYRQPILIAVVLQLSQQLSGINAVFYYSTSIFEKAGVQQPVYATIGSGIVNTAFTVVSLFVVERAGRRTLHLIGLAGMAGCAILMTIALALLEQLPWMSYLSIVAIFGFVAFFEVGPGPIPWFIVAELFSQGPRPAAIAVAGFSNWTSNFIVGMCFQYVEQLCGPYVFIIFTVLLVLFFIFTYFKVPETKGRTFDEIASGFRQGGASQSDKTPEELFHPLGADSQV

| Compound | inhibition [1] | inhibition [2] | inhibition [3] |
| --- | --- | --- | --- |
| CC(C)(CN)c1nc(-c2ccc(Cl)c(O)c2)c(-c2ccnc(N)n2)[nH]1 | -0.87% | -0.81% | -1.58% |
| N#Cc1ccc(NC(=O)Nc2ccc3c(c2)CCN(C2CCC2)CC3)cc1 | 5.18% | 4.41% | 3.26% |
| COc1ccc(NC(=O)/C=C/c2ccccc2Cl)cc1OCCN1CCC(NCc2ccccc2)CC1 | 3.15% | 2.49% | 0.75% |
| NCC1CCCN1Cc1ccc(-c2ccc(-c3nc4ccccc4[nH]3)s2)cc1 (configuration not stated) | -0.41% | -0.71% | -0.41% |
| CCOP(=O)(OCC)c1ccc(OC)c(-c2ccc[nH]2)c1 | 4.52% | 2.22% | 1.77% |
| N=c1c2c(n(Cc3cccc(Cl)c3)c3c1CCC3)CCCC2 | 40.7% | 49.2% | 20.4% |
| COc1cc2c(cc1OC)CN(CCCCNC(=O)c1ccc(NC(=O)c3cc(Cl)cc(Cl)c3)cc1)CC2 | 2.09% | 3.93% | 6.32% |
| FC(F)(F)c1cccc(CCNc2nccc(NCc3ccccc3Cl)n2)c1 | 5.73% | 4.26% | 0.1% |
| O=C(NC1CCC(N2CCC(c3ccccc3C(F)(F)F)CC2)CC1)c1cc2ccccc2[nH]1 (configuration not stated) | 8.86% | 5.68% | 31.2% |
| N#Cc1ccc(-c2ccc(C(=O)NCCCCN3CC=C(c4ccc5c(c4OCC4CC4)CCCC5)CC3)cc2)cc1 | 0.36% | 1.41% | -0.24% |
| CC(C)(C)NS(=O)(=O)c1cc(C(=O)N2CCC(CCN3CCC(C(=O)c4ccc(F)cc4)CC3)(c3cccc(F)c3)CC2)c(Cl)cc1F | 7.28% | 9.1% | 5.52% |
| COc1cc(Cc2cnc(N)nc2N)cc(OCCCCCCN2C(=O)c3ccccc3C2=O)c1OC | 7.29% | 4.53% | 5.48% |
| Cc1cc(-c2ccc(NC(=O)N3CCc4cc(Br)c(N5CCN(C)CC5)cc43)cc2)ccc1C#N | 11.9% | 18.9% | 8.55% |
| CCN(CC)CCON=Cc1cc(C)c2[nH]c3ccc(OCc4ccccc4)cc3c2c1C | -1.13% | 0.92% | -2.27% |
| COc1ccc(CNC2CCN(C)CC2)cc1-c1ccc(S(=O)(=O)NC2CCC2)c(C)c1 | 0% | -0.22% | -0.25% |
| CS(=O)(=O)c1ccc(CCNCc2ccc(-c3ccc(CN(C(=O)c4ccc(Cl)nc4)C4CCN(Cc5ccccc5)CC4)cc3)nc2)cc1 | 4.37% | 3.39% | 1.67% |
| CC1(C)CN2CCCC2c2cc(NC(=O)/C=C/c3ccccc3Cl)ccc21 (configuration not stated) | 3.26% | 2.04% | 0.94% |
| O=C(CSc1nccn1C1CCCC1)Nc1cc(C(F)(F)F)ccc1Cl | 1.51% | 2.58% | 2% |
| Cn1cccc1CCNCc1ccc(-c2cccc(-c3nc4ccccc4[nH]3)c2)cc1 | 3.79% | 3.07% | 2.55% |
| COc1cccc(C(=O)Nc2ccc(Nc3nc(C)cc(N(C)C)n3)cc2)c1OC | 2.81% | 4.32% | 1% |
| O=[N+]([O-])c1ccc(N/C(=N\c2ccccc2Br)NC2CCCc3ccccc32)c(O)c1 (configuration not stated) | 0.73% | -1.02% | -1.9% |
| O=C(Nc1ccc(-c2csc3nccn23)cc1)c1ccc(Cl)cc1 | 5.5% | 4.05% | -0.28% |
| Cc1cc(F)ccc1Oc1nc(Nc2ccc(N3CCOCC3)c(F)c2)nc2c1S(=O)(=O)CCC2 | 6.48% | 7.33% | 2.35% |
| CN(C)Cc1c(O)ccc2oc(Cc3ccccc3)cc12 | -1.64% | -1.55% | -0.96% |
| CN(CCN)Cc1cccc(-c2cccc(-c3nc4cc(F)ccc4[nH]3)c2)c1 | 1.11% | 1.79% | -1.76% |

| Compound | inhibition [1] | inhibition [2] | inhibition [3] |
| --- | --- | --- | --- |
| COc1ccc2ncc(F)c(NC(=O)C3CCC(NCc4cc5cc(F)cc(F)c5[nH]4)CC3)c2n1 (configuration not stated) | 68.5% | 78.5% | 82.5% |
| CC1(C)Cc2c(oc3ncn(CCn4cnc5oc6c(c5c4=N)CC(C)(C)SC6)c(=N)c23)CS1 | -0.76% | 0.58% | -0.4% |
| Cc1cccc2nc(-c3ccc(-c4ccc(NC(=O)C5CCN(C)CC5)cc4)cc3)[nH]c12 | 3.08% | 5.28% | 1.38% |
| O=c1[nH]ccc2nc(N[C@@H]3CCNC3)nc(Nc3cc(Cl)cc(Cl)c3)c12 | 7.56% | 8.18% | 9.4% |
| CCOc1cc2ncnc(Nc3ccc(OCc4ccccc4Br)c(OC)c3)c2cc1OCC | 5.55% | 5.15% | 2.49% |
| COc1ccc2c(c1)CCN(CCN1CCC(CNC(=O)c3ccc(-c4ccc(C#N)cc4)cc3)CC1)C2 | -0.11% | 1.19% | 2.22% |
| COc1cc(C(=O)NC2CC(C)(C)NC(C)(C)C2)ccc1-c1cc2cc(Cl)c(Cl)cc2[nH]1 | 1.69% | -0.26% | 2.02% |
| Cc1noc(C)c1-c1cccc(CNCc2ccc(-c3ccc(-c4nc5ccccc5[nH]4)s3)cc2)c1 | 1.82% | 1.38% | -0.04% |
| COc1ccc(NC(=O)/C=C/c2ccccc2Cl)cc1OCCN1CCC(NC2CC2)CC1 | 8.25% | 5.69% | 4.32% |
| COc1ccc(-c2ccccc2OCCCNc2nc(NCCc3ccc(O)cc3)nc(N3CCNCC3)n2)cc1 | 1.12% | 3.49% | 2.75% |
| O=C(c1cccc(-c2noc(C(F)(F)F)n2)c1)N1CCN(C(=O)c2ccc3cc[nH]c3c2)CC1 | -0.84% | -0.23% | -1.68% |
| CCOc1cc(C(=O)NCc2cccc(C(F)(F)F)c2)ccc1-c1nc2cc(Cl)ccc2[nH]1 | 2.15% | 2.24% | 1.82% |
| CCN(CC)C(C)(C)CN(Cc1ccc(-c2ccc(C(F)(F)F)cc2)cc1)C(=O)Cn1c(CCc2cccc(F)c2F)nc(=O)c2ccccc21 | 6.6% | 5.18% | 5.98% |
| CC(=O)Nc1ccc(CN(Cc2ccc(C)cc2)Cc2cccc(Oc3ccccc3)c2)cc1 | 2.75% | 3.12% | 2.62% |
| COc1cccc(C2=CC(C)(C)Oc3cc(OCCN(C)C)ccc32)c1 | 0.35% | -3.47% | 4.3% |
| Fc1ccc(-c2csc3ncnc(Cl)c23)cc1 | -0.36% | -0.72% | -2.14% |
| Cc1cc(NC(=O)c2ccco2)ccc1OC1CCN(Cc2ccc(C#N)cc2)CC1 | 1.63% | 1.09% | 1.11% |
| C=CCOc1cc(Cc2cnc(N)nc2N)cc(OC)c1OC | 1.5% | -3.15% | -1.97% |
| COc1cccc(C(=O)NC(C=Cc2ccccc2)c2cc(Cl)c3cccnc3c2O)c1 (configuration not stated) | 2.89% | 2.04% | 2% |
| COc1ccccc1CCNC(=O)c1cc(Br)cc(N2CCN(c3ccncc3)CC2)c1 | 1.16% | 2.75% | 0.04% |
| CCOC(=O)c1c(NC(=O)c2ccccc2)sc2c(O)c(CNC3CCCCC3)ccc12 | -1.14% | -0.58% | -0.44% |
| CC(C)(c1ccccc1)c1ccc(O)c(CN2CCOCC2)c1 | -0.49% | -1.3% | -0.41% |
| CN(C)C(=O)CC(=O)NCc1c(Cl)cccc1Cl | 0.42% | 4.4% | 2% |
| CC(C)(C)c1nn(-c2ccccc2)c2[nH]c(=O)c(CNCCc3ccccc3)cc12 | 0.22% | -1.47% | -1.89% |
| CCCOc1ccc(-c2nonc2NC(=O)c2ccccc2OC)cc1OCCC | 12% | 14.6% | 10.7% |

| Compound | inhibition [1] | inhibition [2] | inhibition [3] |
| --- | --- | --- | --- |
| COc1ccc2nccc(N3CCC(CCNCc4ccc5c(n4)NC(=O)CS5)CC3)c2n1 | 4.06% | 4.8% | 7.97% |
| N=c1c2c(n(Cc3ccccc3)c3c1CCC3)CCCC2 | 26.6% | 28.1% | 7.1% |
| CC(C)(CN1CCCC1)CN(Cc1ccc(-c2ccc(C(F)(F)F)cc2)cc1)C(=O)Cn1c(CCc2cccc(F)c2F)nc(=O)c2ccccc21 | 10.3% | 8.05% | 8.96% |
| Cc1ccc(-c2nc(N3CCN(C(=O)c4ccco4)CC3)c3ccccc3n2)cc1 | 2.55% | 0.57% | 0.1% |
| COc1ccc(C(=O)CCc2ccc(O)cc2)cc1 | 1.26% | 1.48% | 2.43% |
| O=C(Cc1ccc(F)cc1)NC1CCN(c2ccnc3cc(Cl)ccc23)C1 (configuration not stated) | 0.69% | 1.78% | 2.41% |
| OC(CNCc1ccccc1OCc1ccccc1)c1cccc(Br)c1 (configuration not stated) | 4.31% | 4.13% | 2.24% |
| O=C(c1ccco1)N1CCN(c2ccc([N+](=O)[O-])c(NC3CC3)c2)CC1 | 0.6% | 0.13% | -1.35% |
| CCn1ncc2c(NC3CCOCC3)c(CNC(=O)c3ccnn3C)c(C)nc21 | 3.11% | 2.89% | 0.31% |
| OC(c1nnc(S)n1-c1ccccc1)C(O)c1nnc(S)n1-c1ccccc1 (configuration not stated) | 10.1% | 8.57% | 10% |
| Cc1ccc(NC(=O)Nc2ccc(S(=O)(=O)c3ccc(NC(=O)Nc4ccc(C)c(Cl)c4)cc3)cc2)cc1Cl | 0.06% | -0.49% | 1.78% |
| COc1ccc(C(=O)Nc2ccc(Cl)cc2C(=O)Nc2ccncc2)cc1 | 4.33% | 3.94% | -0.77% |
| CC1CCCCC1N(C)C1CCN(CCCNC(=O)C=Cc2ccccc2Cl)CC1 (configuration not stated) | -0.22% | -0.24% | -0.58% |
| COc1c(C2CCN(CCCCNC(=O)c3ccc(-c4ccc(Cl)cc4)cn3)CC2)ccc2c1CCCC2 | -1.51% | -0.19% | -2.15% |
| CO/C(=C\C=C\c1cc2cc(Cl)c(Cl)cc2[nH]1)C(=O)NCCN1CCCCC1 | 0.85% | 1.14% | 0.35% |
| CC(C)c1ccc(NC(=O)N2CCc3ccc(OCCN(C(C)C)C(C)C)cc32)c(Br)c1 | -3.12% | 0.76% | 1.63% |
| CCCc1cc(Cc2cnc(N)nc2N)ccc1OCCCCCC(=O)O | 1.42% | 2.24% | 1.32% |
| Fc1ccc2[nH]ccc(=NN=Cc3ccccc3Cl)c2c1 | -0.64% | 0.73% | 1.87% |
| CC(Nc1nncc(-c2cccc(F)c2)n1)c1ccc(F)cc1 (configuration not stated) | 11.7% | 9.2% | 10.7% |
| CCCCCCn1c2c(c(=N)c3c1CCC3)CCC2 | 86.4% | 85.9% | 83.1% |
| Nc1nccc2ccc(-c3cccc(O)c3)cc12 | 7.38% | 6.21% | 4.01% |
| O=C(Nc1ccc2c(c1)CCC2)N[C@H]1CCN(CCCCCNC(=O)C2CC2c2ccc(Cl)c(Cl)c2)C1 (some centres not stated) | -0.7% | 0.43% | -0.01% |
| COc1cc(OCCCCCCON2C(=N)N=C(N)NC2(C)C)cc(OC)c1OC | 7.66% | 8.02% | 6.93% |
| CCCCNc1nc(NCCCC)c2c(C)c(Cc3ccccc3)c(NCCCC)nc2n1 | 39.8% | 43.6% | 12.3% |
